Measurements from PubChem BioAssay (NCI).
Compounds without any hit were thinned out: in the full panel of roughly 83,000, 20% have a hit.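 For each line, cells grew in 96-well plates with the test compound present at a single concentration for 48 hours.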 Activity calls are given as the source filed them. How the source made its calls: active means growth percent below 10; inactive means the rest.

Assays:
Experiment in all cases: NCI-60 one-dose screen, 48 h (100 = growth as untreated, 0 = no growth, -100 = all killed)
Conditions in all cases: 10 µM unless noted
NCI-H23 lung = tested on: NCI-H23 lung
NCI-H226 lung = tested on: NCI-H226 lung
NCI-H322M lung = tested on: NCI-H322M lung
HOP-62 NSCLC = tested on: HOP-62 NSCLC
NCI-H460 lung = tested on: NCI-H460 lung
HOP-92 NSCLC = tested on: HOP-92 NSCLC
NCI-H522 lung = tested on: NCI-H522 lung
A549/ATCC NSCLC = tested on: A549/ATCC NSCLC
786-0 renal = tested on: 786-0 renal
COLO 205 colon = tested on: COLO 205 colon

Measured: growth

CC1(C)C2CC1C1(/C=N\Nc3ccccc3)C(C2)C(C#N)(C#N)C1(C#N)C#N (stereo not given)
inactive: NCI-H23 lung 85.1% | NCI-H226 lung 86.8% | NCI-H322M lung 80.4% | HOP-62 NSCLC 86.1% | NCI-H460 lung 99% | HOP-92 NSCLC 80.9% | NCI-H522 lung 77.8% | A549/ATCC NSCLC 93.4% | 786-0 renal 100% | COLO 205 colon 115%

CN(C)CCN1CCN(c2ncccc2C2Nc3ccccc3-n3cccc32)CC1 (stereo not given)
inactive: NCI-H23 lung 96.2% | NCI-H226 lung 102% | NCI-H322M lung 102% | HOP-62 NSCLC 109% | NCI-H460 lung 106% | HOP-92 NSCLC 84.9% | NCI-H522 lung 104% | A549/ATCC NSCLC 103% | 786-0 renal 91.8%
active: COLO 205 colon -48.6%

Cc1nn(-c2ccccc2)c(-n2ccnc2)c1/C=N/Nc1nc(-c2ccc(Cl)c(Cl)c2)cs1
active: NCI-H460 lung 3.5% | HOP-92 NSCLC -22.9% | A549/ATCC NSCLC -8.24%
inactive: NCI-H23 lung 12.5% | NCI-H226 lung 51.9% | NCI-H322M lung 76% | HOP-62 NSCLC 10.8% | NCI-H522 lung 31.5% | 786-0 renal 20.7% | COLO 205 colon 52.1%

CCN(CC)Cc1cc(Nc2c3ccc(Cl)cc3nc3ccc(OC)cc23)ccc1O
inactive: NCI-H23 lung 65.7% | NCI-H226 lung 86% | NCI-H322M lung 62.5% | HOP-62 NSCLC 80.5% | NCI-H460 lung 34.9% | HOP-92 NSCLC 60.5% | NCI-H522 lung 39% | A549/ATCC NSCLC 52.4% | 786-0 renal 47.3%
active: COLO 205 colon 5.97%

OC(COc1ccccc1Cl)CN1CCN(c2cccc(Cl)c2)CC1 (stereo not given)
inactive: NCI-H23 lung 100% | NCI-H226 lung 96.5% | NCI-H322M lung 108% | HOP-62 NSCLC 119% | NCI-H460 lung 121% | HOP-92 NSCLC 79.2% | NCI-H522 lung 88.5% | A549/ATCC NSCLC 101% | 786-0 renal 98.3% | COLO 205 colon 101%

CCc1ccc(Oc2c(-c3ccc(OCc4ccc(Cl)cc4)cc3O)n[nH]c2C(F)(F)F)cc1
inactive: NCI-H226 lung 24.8% | NCI-H322M lung 35.3% | HOP-62 NSCLC 57.5% | A549/ATCC NSCLC 33.5% | 786-0 renal 64.4% | COLO 205 colon 95.7%
active: NCI-H23 lung 3.59% | NCI-H460 lung 3.21% | HOP-92 NSCLC -17.2% | NCI-H522 lung -22.9%

COc1ccccc1/C=C1\Oc2cc(OCCN3CCC(Cc4ccccc4)CC3)ccc2C1=O
inactive: NCI-H23 lung 93.9% | NCI-H226 lung 96.9% | NCI-H322M lung 85.6% | HOP-62 NSCLC 103% | NCI-H460 lung 93% | HOP-92 NSCLC 57.8% | NCI-H522 lung 91.7% | A549/ATCC NSCLC 96.2% | 786-0 renal 80% | COLO 205 colon 38.4%

Nc1ccc(Sc2ccc([N+](=O)[O-])c3nonc23)cc1
active: NCI-H522 lung 2.03%
inactive: NCI-H23 lung 95.8% | NCI-H226 lung 96.5% | NCI-H322M lung 101% | HOP-62 NSCLC 92.2% | NCI-H460 lung 96.7% | HOP-92 NSCLC 103% | A549/ATCC NSCLC 89.8% | 786-0 renal 93.5% | COLO 205 colon 40.6%

CCC(=O)Nc1ccc(-c2nc(-c3cccc(OC)c3)c(-c3ccnc(Br)c3)[nH]2)cc1
inactive: NCI-H23 lung 76.9% | NCI-H226 lung 55.1% | NCI-H322M lung 67.4% | HOP-62 NSCLC 75.3% | NCI-H460 lung 49.4% | HOP-92 NSCLC 61.4% | NCI-H522 lung 56.9% | A549/ATCC NSCLC 60.9% | 786-0 renal 40.8% | COLO 205 colon 71.2%

Cc1cc(O)c(C2=NN(c3ccc(S(N)(=O)=O)cc3)C(/C=C/c3ccccc3)C2)cc1Cl (stereo not given)
active: 786-0 renal 7.75%
inactive: NCI-H23 lung 22.3% | NCI-H226 lung 33.7% | NCI-H322M lung 57.5% | HOP-62 NSCLC 17.6% | NCI-H460 lung 35.3% | HOP-92 NSCLC 29.6% | NCI-H522 lung 31.9% | A549/ATCC NSCLC 46.6% | COLO 205 colon 65.2%

Cc1ccc(-c2nn(C)c(=O)c3noc(-c4ccc(C)cc4)c23)cc1
inactive: NCI-H23 lung 43.1% | NCI-H226 lung 58% | NCI-H322M lung 56.4% | HOP-62 NSCLC 28.1% | NCI-H460 lung 22.7% | HOP-92 NSCLC 14.2% | A549/ATCC NSCLC 46.2% | 786-0 renal 29% | COLO 205 colon 12.5%
active: NCI-H522 lung 9.02%

N#CC1=C(N)Oc2c(sc3c(Br)cccc23)C1c1ccc(Br)cc1 (stereo not given)
active: NCI-H460 lung 6.62% | NCI-H522 lung -7.13% | COLO 205 colon -49.5%
inactive: NCI-H23 lung 20.4% | NCI-H226 lung 57.1% | NCI-H322M lung 42.3% | HOP-62 NSCLC 22% | HOP-92 NSCLC 34.7% | A549/ATCC NSCLC 25.5% | 786-0 renal 17.1%

COc1ccn2c(C(C)=O)cc(C(=O)c3ccc4c(c3)Sc3ccccc3N4)c2c1
inactive: NCI-H23 lung 28.3% | NCI-H226 lung 26% | NCI-H322M lung 42.8% | HOP-62 NSCLC 20.2% | HOP-92 NSCLC 31.2% | A549/ATCC NSCLC 10.5% | 786-0 renal 10.7%
active: NCI-H460 lung 4.07% | NCI-H522 lung -21.5% | COLO 205 colon -41%
